An excerpt weighted towards active compounds, which were near 1.5% of everything screened.
FID counter – displaces DNA intercalator in HCV helicase counter-screen; DNA fluorescent intercalator displacement, fluorescence; inhibition, % at 7.9 µM; 0.17% of 290,000 active; in the data active = inhibition above about 37%;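 also: higher means more ethidium bromide displaced from hairpin DNA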
NRP1-CendR mod – NRP-1/CendR interaction modulation. FAM-RPARPAR peptide binding to NRP-1, fluorescence polarization. inhibition, % at 25 µM. 0.85% of 360,000 active. AID 602438;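 active = inhibition or corrected inhibition above about 18%, plus a signal ratio from 0.5 to 1.5, limit read from the data, passing the limit was not always enough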
N-glyco inh – N-linked glycosylation inhibition. D54 ERlucT glycosylation luciferase reporter, 24 h; percent of 100 nM tunicamycin response. reporter increase, % at 12.5 µM. 0.23% of 360,000 active. AID 588692;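 active = mean luciferase reporter signal, scaled so untreated is 0 and the glycosylation-blocking control 100, at or above a set limit in every replicate; inconclusive = mean reaches the limit but not every replicate does; inactive = mean below the limit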;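 also: luciferase carries N-glycosylation sites so blocking glycosylation raises the light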
RAD52 anneal inh – RAD52 (human) annealing inhibition. inhibition, % at 18.7 µM. recombinant RAD52 DNA annealing, FRET fluorescence. 0.46% of 360,000 active. AID 651710. P43351;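 active = every replicate showing at least 50% inhibition; inconclusive = mean inhibition at least 50% but not in every replicate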
Target sequence (P43351 whole entry, looked up): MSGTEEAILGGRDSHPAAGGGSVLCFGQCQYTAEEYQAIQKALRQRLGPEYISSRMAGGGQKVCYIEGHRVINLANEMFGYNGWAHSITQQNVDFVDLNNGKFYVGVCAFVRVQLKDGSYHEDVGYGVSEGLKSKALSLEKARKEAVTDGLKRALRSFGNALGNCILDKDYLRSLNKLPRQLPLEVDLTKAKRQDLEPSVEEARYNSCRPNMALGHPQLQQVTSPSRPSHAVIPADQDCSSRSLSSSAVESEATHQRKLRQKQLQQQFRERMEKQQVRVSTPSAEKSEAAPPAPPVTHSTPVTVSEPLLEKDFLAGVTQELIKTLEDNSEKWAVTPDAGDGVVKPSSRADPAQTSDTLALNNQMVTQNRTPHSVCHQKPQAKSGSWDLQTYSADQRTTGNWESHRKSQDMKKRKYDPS
miR122 inh – miR-122 inhibition in Huh7 cells; 0.3% of 340,000 active; AID 602342; Huh7 miR-122 Renilla luciferase sensor, 48 h; neutral wells = 0, positive control = 100; activation (reporter increase), % at 12.5 µM;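 active = mean replicate activation score at least 90 and every replicate individually at or above 90; inconclusive = only one of the two criteria met; inactive = neither criterion met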;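 also: higher luciferase means less miR-122 activity so hits act as miR-122 inhibitors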
RAD54 branch – blocks human RAD54 Holliday junction branch migration. 0.14% of 360,000 active. inhibition, % at 10.4 µM. FAM/BHQ fluorescence. Q92698. AID 602329;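 active = mean normalized replicate activity at least 40 and at least half of replicates scoring 40 or more; inconclusive = only one of the two criteria met; inactive = mean below 40 and under half of replicates reaching 40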;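 also: inhibitors cause a drop in the FAM fluorescence signal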
Large screens that a line does not name were inactive; ! = not confirmed by another sample; [ ] = remark or other dose.

CC(C)c1ccc(NC(=O)CN2C(=O)NC3(CCCC3)C2=O)cc1	NRP1-CendR mod 24 (no result: miR122 inh)
CC1Cn2c(nnc2-c2cc3ccccc3cc2O)S1 (configuration not stated)	NRP1-CendR mod 26
O=C(NCCN1CCOCC1)C(=O)NCC1CCCO1 (configuration not stated)	NRP1-CendR mod 38 (no result: RAD52 anneal inh, miR122 inh, RAD54 branch)
COc1cc2c(cc1OC)C(c1cccs1)N(C(=S)NC(C)C)CC2 (configuration not stated)	N-glyco inh 44.7 (no result: miR122 inh, RAD54 branch)
C[C@H](CO)N1C[C@H](C)[C@H](CN(C)Cc2cccnc2)Oc2cc(C3=CCCC3)ccc2S1(=O)=O	none (no result: FID counter, NRP1-CendR mod, N-glyco inh)
CCCN(c1ccc(OCC)cc1)S(=O)(=O)c1ccc2c(c1)CCN2C(=O)CCC(=O)O	none (no result: RAD52 anneal inh)
c1ccc(CN2CCC(Nc3nc(-c4cccnc4)nc4ccccc34)CC2)cc1	N-glyco inh 40
COc1cc([N+](=O)[O-])cc(/C=N/NC(=O)C(C)Nc2cccc3ccccc23)c1O (configuration not stated)	NRP1-CendR mod 32
C#CCOCCOCCOCCNc1nc(N2CCN(C(=O)[C@H](Cc3cc4ccccc4[nH]3)n3cc([C@@H](N)C(C)CC)nn3)CC2)nc(N2CCN(C(=O)[C@H](Cc3cc4ccccc4[nH]3)n3cc([C@@H](N)CC(C)C)nn3)CC2)n1 (some centres not stated)	FID counter 41 (no result: NRP1-CendR mod, N-glyco inh, RAD52 anneal inh, miR122 inh, RAD54 branch)
CC(C)(C)OC(=O)C[C@H]1C/C=C\C[C@@H](CC(=O)N[C@H](CO)Cc2ccccc2)C(=O)NCCOC1=O	none (no result: FID counter)
Cc1ccc(S(=O)(=O)Nc2cccc3c2O[C@H](CN(C)Cc2ccc(C(=O)Nc4ccccc4N)cc2)[C@H](C)CN([C@H](C)CO)C3=O)cc1	miR122 inh 189[16.7 µM] (no result: FID counter, NRP1-CendR mod, N-glyco inh)
COc1ccccc1/C=C/C=C1\Oc2c(ccc(O)c2CN(C)C)C1=O	none
C[C@@]12C(=O)Nc3cc(Cl)ccc3C(=O)N1[C@H]1c3ccccc3OC[C@@H]1[C@@H]2c1ccccc1	N-glyco inh 31 (no result: FID counter, RAD52 anneal inh)
CC(C)C#Cc1ccc2c(c1)O[C@H](CN(C)Cc1ccncc1)[C@@H](C)CN([C@@H](C)CO)S2(=O)=O	none (no result: FID counter, NRP1-CendR mod, N-glyco inh, RAD52 anneal inh)
Cc1noc(C)c1NC(=O)Nc1cccc2c1O[C@H](CN(C)Cc1ccncc1)[C@H](C)CN([C@H](C)CO)C2=O	none (no result: FID counter, NRP1-CendR mod, N-glyco inh)
COc1ccc(C)cc1NC(=O)COC(=O)C1COc2ccccc2O1 (configuration not stated)	none (no result: FID counter)
O=C(Nc1ccc2c(c1)OCCO2)C1C(=O)Nc2ccccc2C(=O)N1C1CCCCC1 (configuration not stated)	NRP1-CendR mod 21.0 (no result: FID counter, N-glyco inh, miR122 inh, RAD54 branch)
Cc1ccc(NC(=O)CCC(=O)N/N=C/c2cccnc2)cc1	none (no result: RAD54 branch)
O=C(c1ccc(S(=O)(=O)Cc2ccccc2Cl)c([N+](=O)[O-])c1)N1CCOCC1	NRP1-CendR mod 17
CCOc1ccc2nc(NCCNC(=O)Nc3cccc(C)c3)c(C#N)cc2c1	N-glyco inh 42 (no result: RAD52 anneal inh)
Cc1ccc(S(=O)(=O)Nc2ccc3c(c2)C(=O)N([C@@H](C)CO)C[C@@H](C)[C@H](CN(C)S(=O)(=O)c2ccc(F)cc2)OCCCC[C@@H](C)O3)cc1	none (no result: FID counter, NRP1-CendR mod, N-glyco inh)
NC(=O)CC(NC(=O)c1ccccc1)c1ccc(NC2CCCC2)c([N+](=O)[O-])c1 (configuration not stated)	none (no result: FID counter)
CCCN1[C@H](C(=O)N[C@@H](C)c2ccccc2)[C@@H](CO)[C@@H]2Cn3c(ccc(-c4cccc(F)c4)c3=O)[C@@H]21	none (no result: FID counter, NRP1-CendR mod, N-glyco inh, miR122 inh)
CC(=O)N1CCOc2ccc(S(=O)(=O)Nc3cccc(C)c3)cc21	miR122 inh 130.2 (no result: RAD54 branch)
Cc1ccc(C)c(CSc2nnc(-c3cccnc3)o2)c1	miR122 inh 355.7 (no result: RAD52 anneal inh)
CCCN(C)C[C@H]1OCCCC[C@@H](C)Oc2ccc(NS(=O)(=O)c3cn(C)cn3)cc2C(=O)N([C@H](C)CO)C[C@@H]1C	none (no result: FID counter, NRP1-CendR mod, N-glyco inh)
Cc1sc2ncn(CC(=O)N3CCCC(C)C3)c(=O)c2c1S(=O)(=O)N1CCCCC1 (configuration not stated)	none
O=C(NC1CC1)C1=C[C@@H](c2ccc3c(c2)OCO3)C[C@@H](OCCCCO)O1	NRP1-CendR mod 28 (no result: FID counter)
COc1ccc(NC(=O)Nc2ccc3c(c2)C(=O)N([C@@H](C)CO)C[C@H](C)[C@@H](CN(C)Cc2ccccc2)OCCCC[C@H](C)O3)cc1	none (no result: FID counter, NRP1-CendR mod, N-glyco inh)
CC(C)CC#Cc1cnc2c(c1)C(=O)N([C@@H](C)CO)C[C@@H](C)[C@@H](CN(C)Cc1ccccc1F)O2	none (no result: FID counter, NRP1-CendR mod, N-glyco inh)
O=C(CSc1cccc[n+]1[O-])Nc1cc(S(=O)(=O)N2CCOCC2)ccc1N1CCOCC1	NRP1-CendR mod 28 (no result: miR122 inh, RAD54 branch)
O=c1[nH]c(Sc2ccc([N+](=O)[O-])cc2[N+](=O)[O-])nc2ccccc12	none (no result: FID counter, miR122 inh)
CCOC(=O)c1[nH]c2ccc(OC)cc2c1NC(C)=O	none (no result: RAD52 anneal inh)
C[C@@H]1CN([C@@H](C)CO)C(=O)c2cccc(NC(=O)Nc3cccc4ccccc34)c2O[C@H]1CN(C)C(=O)NC1CCCCC1	none (no result: FID counter, NRP1-CendR mod, N-glyco inh, RAD52 anneal inh, RAD54 branch)
Cc1c(C(=O)N/N=C/c2cccnc2)sc(N)c1C#N	N-glyco inh 40
CC(C)Nc1ccc(C(CC(N)=O)NC(=O)Cc2ccc(Cl)cc2)cc1[N+](=O)[O-] (configuration not stated)	N-glyco inh 41 (no result: FID counter)
Cc1ccc(S(=O)(=O)N(C)C[C@H]2Oc3ccc(NC(=O)C4CCCCC4)cc3C(=O)N([C@H](C)CO)C[C@H]2C)cc1	N-glyco inh 45 (no result: FID counter)
CCN(CC)CCSc1nc2ccccc2c(=S)n1-c1ccccc1	FID counter 45 (no result: NRP1-CendR mod, N-glyco inh, miR122 inh, RAD54 branch)
c1ccc2c3n(nc2c1)CCCO3	NRP1-CendR mod 32 (no result: FID counter)
Cc1ccc(N(CC(=O)NCc2cccs2)S(=O)(=O)c2cccs2)cc1	miR122 inh 182 (no result: RAD52 anneal inh)
O=C(CSc1ccc(-c2ccccn2)nn1)c1ccc([N+](=O)[O-])cc1	none (no result: RAD54 branch)
COc1ccc(C2CCc3cc4c(cc3C2=NO)OCO4)cc1OC (configuration not stated)	none (no result: FID counter)
NC(=O)CC[C@H](NC(=O)c1ccc(F)cc1)C(=O)N1CCN(Cc2ccc3c(c2)OCO3)CC1	NRP1-CendR mod 21 (no result: FID counter)
CC(=O)Nc1ccc(CNc2nc(NCC3CC3)nc3ccsc23)cc1	none (no result: FID counter)
Cc1noc(C)c1NC(=O)Nc1ccc2c(c1)C(=O)N([C@H](C)CO)C[C@@H](C)[C@@H](CN(C)Cc1ccc(C(=O)O)cc1)OCCCC[C@H](C)O2	none (no result: FID counter, NRP1-CendR mod, N-glyco inh, RAD52 anneal inh)
COc1ccc(C(=O)N[C@H](C(=O)Nc2nc3c(s2)CCCC3)C(C)C)cc1	NRP1-CendR mod 26 (no result: RAD52 anneal inh)
c1ccc(CSc2nnc(-c3ccncc3)o2)cc1	NRP1-CendR mod 26 (no result: RAD52 anneal inh)
COc1ccc(NC(=O)N(C)C[C@@H]2OCCCC[C@H](C)Oc3ccc(NC(=O)Nc4ccc(F)cc4)cc3C(=O)N([C@H](C)CO)C[C@@H]2C)cc1	none (no result: FID counter, NRP1-CendR mod, N-glyco inh)
CCOC(=O)c1c(NC(=O)c2ccccc2N(C)S(=O)(=O)c2ccccc2)sc2c1CCCC2	miR122 inh 162
CCN(CC(=O)NCc1cccs1)C(=O)c1ccc(S(=O)(=O)N(C)C)cc1	none (no result: miR122 inh, RAD54 branch)
COc1ccc(NC(=O)Nc2ccc3c(c2)C(=O)N([C@@H](C)CO)C[C@H](C)[C@H](CN(C)Cc2ccccc2)OCCCC[C@H](C)O3)cc1	RAD52 anneal inh 57 (no result: FID counter, NRP1-CendR mod, N-glyco inh)
C/C=C/c1ccc([C@H]2[C@@H](CO)N(CCC(F)(F)F)C23CN(C(C)=O)C3)cc1	none (no result: FID counter, NRP1-CendR mod, N-glyco inh, miR122 inh, RAD54 branch)

Assay outcomes deposited in PubChem BioAssay by several laboratories.
